Tests used:
Assay in all cases: PBM binding z-score (relative to random genomic background probes); higher = stronger binding; sequences stand for … in GC…GCGATTGACAGCGTAGAATGAAGG
[1] = tested on: FXR:RXRa (NR concentration 270 nM, RXRa partner concentration 90 nM)
Procedure, shortened: (§1)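 Binding z-scores were set against random background probes. The data came from custom Agilent 4×180K protein-binding microarrays carrying double-stranded probes with 34-nt variable regions, incubated 1 h with ligand-free nuclear receptor dimers. Partner-specific antibodies detected binding, and scanned fluorescence was regression-normalized.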

[2] = tested on: LXRa:RXRa (NR concentration 270 nM, RXRa partner concentration 90 nM)
Procedure, shortened: as §1

[3] = tested on: LXRa homodimer (NR concentration 270 nM)
Procedure, shortened: as §1

[4] = tested on: LXRb:RXRa (NR concentration 270 nM, RXRa partner concentration 90 nM)
Procedure, shortened: as §1

[5] = tested on: LXRb homodimer (NR concentration 270 nM)
Procedure, shortened: as §1

[6] = tested on: PPARa:RXRa (NR concentration 270 nM, RXRa partner concentration 90 nM)
Procedure, shortened: as §1

[7] = tested on: PPARg:RXRa (NR concentration 180 nM, RXRa partner concentration 90 nM)
Procedure, shortened: as §1

[8] = tested on: PPARg:RXRa 270nM:90nM, anti-RXR (NR concentration 270 nM, RXRa partner concentration 90 nM)
Procedure, shortened: as §1

[9] = tested on: PPARg:RXRa 30nM:10nM, anti-RXR (NR concentration 30 nM, RXRa partner concentration 10 nM)
Procedure, shortened: as §1

[10] = tested on: PPARg:RXRa 90nM:30nM, anti-RXR (NR concentration 90 nM, RXRa partner concentration 30 nM)
Procedure, shortened: as §1

| Sequence | PBM binding z-score [1] | PBM binding z-score [2] | PBM binding z-score [3] | PBM binding z-score [4] | PBM binding z-score [5] | PBM binding z-score [6] | PBM binding z-score [7] | PBM binding z-score [8] | PBM binding z-score [9] | PBM binding z-score [10] |
| --- | --- | --- | --- | --- | --- | --- | --- | --- | --- | --- |
| CAAACTAGGTCACGCAAGGTCAAAGTCGAATGAC | 7.41 | 7.71 | 7.2 | 7.01 | 1.72 | 6.75 | 10.2 | 7.79 | 6.97 | 8.64 |
| GCTATTGGTTGAAAGGGCAACCGAATGATTCTCG | 0.353 | 0.664 | -0.156 | 0.954 | -0.225 | 2.36 | 2.29 | 4.34 | 1.94 | 4.37 |
| TTACCACGGTGAGCTGAGGTCGTTGATCCAACTC | 0.647 | 0.233 | -0.365 | 0.375 | -1 | 0.798 | -0.279 | 0.206 | -0.397 | -0.177 |
| CCTACTGAGCCAAGGTCATTGATCAGTCAAAGCA | 3.46 | 3.43 | 1.43 | 3.3 | 0.637 | 3.61 | 0.656 | 1.62 | 0.331 | 0.858 |
| TCTCGGAGGACACGAAAGGTCAGACCTCGACATC | 3.09 | 3.69 | 3.12 | 3.51 | -0.0358 | 3.57 | 1.38 | 2.68 | 2.63 | 2.67 |
| TCTCGGAGGACACGAAAGGTTAGAGCTCGACATC | 1.18 | 0.89 | -0.0791 | 0.782 | -0.852 | 1.46 | 0.441 | 1.69 | 2.52 | 2.03 |
| CAAACTAGGACACCGGAAGGTCAAAGTCCGCATG | 3.19 | 3.23 | 3.38 | 3.19 | 0.695 | 4.46 | 4.72 | 4.54 | 1.9 | 3.7 |
| CAAACTAGGTCAAGTGGTCAAAGTCCGCTTCCCG | 4.81 | 3.79 | 1.15 | 2.42 | 0.597 | 5.45 | 8.38 | 7.13 | 5.18 | 6.97 |
| CCTACTGGGCCATTCAGAGGTCATTGCTCATATG | 2.76 | 4.37 | 6.67 | 3.6 | 0.398 | 3.57 | 1.99 | 2.92 | 0.777 | 2.16 |
| CGCCCAAGGTCATAGGAGGTCAGTGAAGACAGAT | 7.29 | 7.31 | 4.78 | 6.09 | 0.731 | 5.8 | 5.24 | 5.41 | 2.05 | 4.11 |
| CGCACTAGGTCAAGGACAGTGAATCTCCGCACGC | 3.09 | 2.28 | 0.266 | 1.46 | 0.1 | 4.26 | 6.58 | 5.97 | 3.25 | 5.37 |
| TCTTGTAGATCAACAGGAGGCTAAGAAAGATCGA | -0.113 | -0.312 | -0.481 | -0.391 | -0.588 | -0.00556 | -0.179 | 1.14 | 2.28 | 1.35 |
| CAAACTAGGTCACGAAAAGTCAAAGTCGAATGAC | 4.52 | 5.32 | 0.989 | 3.22 | 0.716 | 5.53 | 9.43 | 7.43 | 5.91 | 7.51 |
| GGAACGAGGGCAAAGTTGATAGTATCTGTCGACG | 1.26 | 0.763 | -0.348 | 0.972 | -0.379 | 4.02 | 6.9 | 7.32 | 6.78 | 7.32 |
| CCTGCTAGGTCATTGTCAGCTAATCTACAGTATG | 3.88 | 2.99 | 0.878 | 1.84 | 0.257 | 2.94 | 1.29 | 2.14 | 0.169 | 1.22 |
| ATCTCTAGGTAACAAAGTTCAGTGAATGCCGAAC | 0.948 | 1.9 | 2.1 | 1.27 | 0.958 | 2.12 | 2.01 | 3.09 | 1.01 | 2.42 |
| CGAACGAGGGAATGAGTTGATAGCAAATGCCGAT | -0.82 | -0.749 | -0.474 | -1.01 | -0.729 | -1.17 | 0.578 | -0.457 | -0.284 | -0.51 |
| GTGCCAAGGTGAATAGGTCGTTGATGAGTAGGCG | 0.631 | 0.487 | -0.344 | 0.408 | -0.536 | 2.12 | 1.15 | 1.53 | 0.00309 | 0.77 |
| AGAATGAGGTTACCAAAGATCAGGGAAACGCTTG | 1.86 | 6.59 | -0.00475 | 3.1 | -0.712 | 3.65 | 3 | 3.03 | 0.954 | 2.22 |
| TCGTGTAGGTTAGTCGGGGCATTCAGCCAACATA | 0.782 | 0.838 | 0.294 | 1.36 | 0.252 | 1.16 | -0.0243 | 1.38 | 2.34 | 1.62 |
| CAAACTAGGTCACAGAGGTCATAGTCCGTGCGTA | 6.73 | 6.13 | 6.94 | 5.6 | 1.6 | 6.22 | 10 | 8 | 7.14 | 7.77 |
| CCGAGTAGGTTATGGAGCATTCAGGCAACGGTGA | 0.0328 | 0.259 | 0.125 | 0.219 | -0.185 | 1.01 | 1.36 | 2.08 | 0.32 | 1.46 |

| Sequence | PBM binding z-score [1] | PBM binding z-score [2] | PBM binding z-score [3] | PBM binding z-score [4] | PBM binding z-score [5] | PBM binding z-score [6] | PBM binding z-score [7] | PBM binding z-score [8] | PBM binding z-score [9] | PBM binding z-score [10] |
| --- | --- | --- | --- | --- | --- | --- | --- | --- | --- | --- |
| CATACTAGGTCACCGGAAGGTCAAAGTCCGCATG | 5.94 | 6.26 | 5.63 | 5.54 | 2.08 | 5.71 | 8.32 | 7.18 | 4.5 | 6.47 |
| GGAACGAGGGCATTCGAGTTGATAACATGGCGAT | 1.09 | 1.76 | -0.0799 | 0.415 | -0.451 | 1.56 | 1.3 | 0.636 | -0.0941 | 0.231 |
| ATATGTAGGTTAAGGGTCATTGAGGTTGGTTCGC | 5.02 | 4.71 | 3.01 | 4.45 | 1.6 | 6.56 | 11.9 | 10 | 10.5 | 10.7 |
| CCGAGTAGCTTATGGGGCATTCAGGCAACGGTGA | -0.494 | -0.536 | -0.883 | -0.715 | -1.2 | -0.234 | -0.0289 | -0.512 | -0.765 | -0.818 |
| TCATATATGTAAACAGGTGAAAGTCCGTAAGTTA | 0.999 | 1.09 | 0.211 | 1.51 | 0.115 | 1.84 | 1.67 | 2.97 | 3.81 | 3.19 |
| ATCTCTAGGTAACAAGTTCAGTGAAAGAGAGGAC | 0.883 | 1.09 | 0.507 | 0.886 | 1.21 | 1.82 | 1.52 | 1.92 | 0.986 | 1.73 |
| CTACCAAGGTGAACAAGGTCATTGATTACTATTC | 3.73 | 3.77 | 2.33 | 3.63 | -0.00581 | 3.92 | 2.24 | 2.85 | 0.479 | 1.65 |
| GCAAATAGGTAATACAAGGTGAAAGTCCGATTGT | 2.27 | 2.87 | 0.422 | 0.806 | -0.48 | 1.49 | 1.02 | 1.19 | 0.599 | 0.979 |
| TCTGCTAGGTCAACGATGGTCAGCAAATCTGCTA | 3.33 | 2.48 | -0.168 | 1.69 | -0.321 | 3.27 | 2.79 | 3.15 | 2.13 | 2.56 |
| GCTGCTAGGTCACCTGATGGTCAGCTAAAGCTCG | 3.25 | 2.4 | -0.338 | 1.66 | -0.22 | 3.22 | 2.21 | 2.86 | 0.569 | 1.95 |
| TCTTGTAGATCAATAGAGGTTAAGAAAGTGCGCT | 0.723 | 3.4 | 0.589 | 1.83 | -0.158 | 1.8 | -0.124 | 1.46 | 2.83 | 2.18 |
| CCTACTAGTTGACCATAAGGGCAACCGAAGCTCG | 0.832 | 0.281 | 0.276 | 0.306 | 0.518 | 0.516 | 0.418 | 0.311 | -0.164 | 0.0805 |
| CCTACTGGGCCAAGGTCATTGTTCAGTCAAAGCA | 2.83 | 3.04 | 1.28 | 2.99 | -0.347 | 4.06 | 3.84 | 4.26 | 1.73 | 3.71 |
| TAGCCTAGGTCATGCGGGCCAGTATGGTGTCGGC | 3.96 | 3.27 | -0.0396 | 1.44 | -0.233 | 3.43 | 1.79 | 2.41 | -0.0378 | 1.2 |
| ATCCCTAGGTAAAAGTTCAGTGAATCCCGAGGAT | 0.811 | 1.11 | 0.954 | 0.838 | 0.347 | 2.71 | 3.92 | 4.85 | 3.04 | 4.55 |
| TGAATGAGGTTATAAGATCAGGGAGCGTTGCAAA | 1.22 | 1.19 | -0.626 | 0.707 | -0.471 | 2.63 | 1.63 | 1.91 | 0.643 | 1.55 |
| CCTCGGAGGACAACAGGAGGTCAGAGCTGCCAGA | 1.12 | 2.26 | 1.95 | 1.36 | -0.474 | 1.99 | 0.527 | 0.477 | -0.553 | 0.529 |
| CCTCGGACGACAGAAGGTCAGAGCTGTCCGCTTT | 1.1 | 1.53 | 0.0414 | 1.18 | -0.358 | 1.83 | -0.153 | -0.0801 | -1.06 | -0.472 |
| ATCTATAGGTAAAAGTTCAGTGAATCCCGAGGAT | 0.696 | 1.58 | 1.09 | 1.06 | 0.602 | 3.99 | 6.8 | 6.94 | 5.53 | 7.36 |
| TCTAGCAGGCCAGAGGGTCACTCTAGAGGTACGG | 0.795 | 0.863 | -0.632 | 1.02 | -1.09 | 2.13 | 1.45 | 2.77 | 2.29 | 2.45 |
| ATCTCTAGGTAAGAGTTCAGTGAATCCCGAGGAT | 0.291 | 1.13 | 0.982 | 0.873 | 0.69 | 3.22 | 5.23 | 6.11 | 4.98 | 6.44 |
| CCTACTGGGCCAAAAAGGTCATGGATGCCGATAA | 3.67 | 4.35 | 2.1 | 4.13 | -0.189 | 5.2 | 4.16 | 4.82 | 1.68 | 3.88 |
